The panel holds about 79,000 compounds, 15% with a hit somewhere; the sample as a whole holds those more often. The source made the active and inactive calls. No stated cut-off is given here; in the data, active means growth inhibition above about 70%; inactive means the rest.
Experiments:
[1] = NCI Yeast Anticancer Drug Screen. Data for the wt1 strain (AID 149);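 further: 0% = growth of vehicle-treated wt1 cultures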; settings: S. cerevisiae wt1 strain (SPY 50644) growth inhibition, active compounds read high
How it was run: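 Vehicle-normalised growth inhibition; strain wt1; compound exposure.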

[2] = NCI Yeast Anticancer Drug Screen. Data for the rad50EPP+ strain (AID 151);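 further: 0% = growth of vehicle-treated control cultures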; settings: S. cerevisiae rad50 mutant strain, active compounds read high
How it was run: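 Vehicle-normalised growth inhibition; rad50EPP+ yeast strain, altered in DNA damage repair, compound-treated.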

[3] = NCI Yeast Anticancer Drug Screen. Data for the mgt1 strain (AID 153); settings: S. cerevisiae mgt1 mutant growth inhibition, active compounds read high
How it was run: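 Vehicle-normalized growth inhibition is determined in mgt1 yeast, a strain selected for a defined alteration in DNA repair or cell cycle control.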

[4] = NCI Yeast Anticancer Drug Screen. Data for the rad50 strain (AID 155);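 further: 0% = growth of vehicle-only cultures of the same strain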; settings: S. cerevisiae rad50 strain growth inhibition, active compounds read high
How it was run: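 A DNA repair-deficient yeast mutant serves as the test organism; compound-induced growth inhibition is calculated against vehicle-treated cells.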

[5] = NCI Yeast Anticancer Drug Screen. Data for the mec2-1 strain (AID 157); settings: S. cerevisiae mec2-1 strain, active compounds read high
How it was run: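 Mutant yeast (mec2-1) grown with compound; growth inhibition relative to vehicle control reported.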

[6] = NCI Yeast Anticancer Drug Screen. Data for the rad14 strain (AID 159);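 further: 0% = growth of vehicle-treated control cultures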; settings: S. cerevisiae rad14 strain growth inhibition, active compounds read high
How it was run: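 Vehicle-treated cultures served as the baseline for growth inhibition of a DNA repair-mutant yeast strain exposed to each compound.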

[7] = NCI Yeast Anticancer Drug Screen. Data for the sgs1 mgt1 strain (AID 161);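 further: 0% = growth of cultures given vehicle only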; settings: S. cerevisiae sgs1 mgt1 strain, active compounds read high
How it was run: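 This yeast growth screen uses a strain with defined DNA-repair lesions; compound-treated growth is compared with vehicle-treated growth.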

[8] = NCI Yeast Anticancer Drug Screen. Data for the CLN2oe strain (AID 163);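 further: 0% = growth of vehicle-only control cultures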; settings: S. cerevisiae CLN2oe strain, active compounds read high
How it was run: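 Compounds are applied to yeast harbouring a defined cell-cycle control change; reduced growth compared with vehicle-treated controls gives the value.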

[9] = NCI Yeast Anticancer Drug Screen. Data for the cln2 rad14 strain (AID 165);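 further: 0% = growth equal to vehicle treated cultures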; settings: S. cerevisiae cln2 rad14 strain, active compounds read high
How it was run: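 Readout is yeast growth inhibition versus vehicle-treated controls, using a strain with cln2 and rad14 alterations exposed to compound.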

[10] = NCI Yeast Anticancer Drug Screen. Data for the bub3 strain (AID 167); settings: S. cerevisiae bub3 mutant strain, active compounds read high
How it was run: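 Inhibition values come from growth of compound-treated mutant yeast normalised to vehicle-treated controls.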

[11] = NCI Yeast Anticancer Drug Screen. Data for the mlh1 strain (AID 171);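 further: 0% = growth of vehicle-treated control cultures of the same strain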; settings: S. cerevisiae mlh1 strain growth inhibition, active compounds read high
How it was run: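 Measured: yeast growth. Reference: vehicle-treated controls. Organism: strain with a defined alteration affecting DNA damage repair or cell cycle control, treated with compound.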

[12] = NCI Yeast Anticancer Drug Screen. Data for the sgs1 strain (AID 173);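 further: 0% = growth of vehicle-only control cultures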; settings: S. cerevisiae sgs1 mutant, active compounds read high
How it was run: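 Each compound was added to cultures of the altered yeast strain. Growth was recorded, and inhibition was derived by comparison with vehicle controls.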

[13] = NCI Yeast Anticancer Drug Screen. Data for the mlh1 rad18 strain (AID 175); settings: S. cerevisiae mlh1 rad18 strain growth inhibition, active compounds read high
How it was run: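 Genetically defined yeast (DNA repair-deficient) exposed to compounds; growth inhibition determined relative to vehicle.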

[14] = NCI Yeast Anticancer Drug Screen. Data for the rad18 strain (AID 177); settings: S. cerevisiae rad18 mutant growth inhibition, active compounds read high
How it was run: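 Vehicle-treated cultures served as the baseline for scoring compound-induced growth inhibition in DNA-repair-mutant yeast.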

[15] = at 5.0 µM (retest, dose inferred, filed as 0.5)
[16] = at 50.0 µM (retest, dose inferred, filed as 5.0)

Measured: growth inhibition

Nc1ccc2ncc(Nc3ccc(Cl)c(Cl)c3)nc2c1
active: [1]; at 33.0 µM 95% | [1]; at 100.0 µM 96% | [3]; at 33.0 µM 96% | [3]; at 100.0 µM 97% | [4]; at 11.0 µM 70% | [4]; at 33.0 µM 96% | [4]; [16] 95% | [4]; at 50.0 µM 85% | [4]; at 100.0 µM 96% | [5]; at 33.0 µM 96% | [5]; [16] 98% | [5]; at 50.0 µM 86% | [5]; at 100.0 µM 97% | [6]; at 11.0 µM 73% | [6]; at 33.0 µM 97% | [6]; at 100.0 µM 96% | [7]; [16] 95% | [7]; at 50.0 µM 89% | [8]; at 33.0 µM 97% | [8]; at 100.0 µM 97% | [9]; [16] 95% | [9]; at 50.0 µM 73.7% | [10]; at 33.0 µM 96% | [10]; [16] 97% | [10]; at 50.0 µM 87.2% | [10]; at 100.0 µM 96% | [11]; at 11.0 µM 75% | [11]; at 33.0 µM 96% | [11]; at 100.0 µM 97% | [12]; at 11.0 µM 78% | [12]; at 33.0 µM 97% | [12]; at 100.0 µM 97% | [13]; [16] 98% | [13]; at 50.0 µM 80.5% | [14]; at 33.0 µM 97% | [14]; at 100.0 µM 98%
inactive: [1]; at 1.2 µM -19% | [1]; at 3.7 µM 1% | [1]; at 11.0 µM 49% | [2]; at 1.2 µM -11% | [2]; at 3.7 µM -6% | [2]; at 11.0 µM 11% | [2]; at 33.0 µM 37% | [2]; at 100.0 µM 59% | [3]; at 1.2 µM -32% | [3]; at 3.7 µM -27% | [3]; at 11.0 µM 69% | [4]; at 1.2 µM 3% | [4]; at 3.7 µM 10% | [4]; [15] 1% | [5]; at 1.2 µM -6% | [5]; at 3.7 µM -16% | [5]; [15] 28% | [5]; at 11.0 µM 53% | [6]; at 1.2 µM -20% | [6]; at 3.7 µM -9% | [7]; [15] 12% | [8]; at 1.2 µM -17% | [8]; at 3.7 µM -6% | [8]; at 11.0 µM 69% | [9]; [15] 42% | [10]; at 1.2 µM -13% | [10]; at 3.7 µM -3% | [10]; [15] 44% | [10]; at 11.0 µM 54% | [11]; at 1.2 µM -4% | [11]; at 3.7 µM 4% | [12]; at 1.2 µM 0% | [12]; at 3.7 µM 17% | [13]; [15] 44% | [14]; at 1.2 µM -13% | [14]; at 3.7 µM -9% | [14]; at 11.0 µM 11%

Reference: PubChem BioAssay (NCI)
